Over roughly 33,000 sequences, “e-score” has its median near -0.053; the highest 2% begin near 0.38. The list comes from a sample in which the highest values are over-represented; it also holds similar and randomly drawn sequences.

The experiment deals with T1, SIX1 homeodomain (reference allele) (human, UniProt Q15475 108-198).
T1 sequence: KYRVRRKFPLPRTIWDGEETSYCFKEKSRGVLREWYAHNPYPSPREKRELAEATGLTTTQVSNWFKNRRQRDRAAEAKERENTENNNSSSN
Kind of experiment: universal protein binding microarray; Universal all-10-mer PBM (8x60K, AMADID 030236), 300 nM GST-tagged protein, Alexa Fluor 488 anti-GST; buffer, salt, pH and temperature not stated (as in Berger); high values mean tight binding. The following applies: protein: ivt; tags: N-terminal GST; dsDNA, one strand shown. In outline:
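GST-tagged homeodomains were made by in vitro transcription/translation and quantified by anti-GST western blot against a recombinant GST standard curve. They were applied in duplicate at 300 nM final concentration to universal 'all 10-mer' protein binding microarrays (8×60K format). Binding was quantified as 8-mer E-scores with the Universal PBM Analysis Suite.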
As to CATACACG, the binding signal was determined as 0.157 ± 0.0344 E-score. As for CATGACAC, the binding signal worked out at 0.35 ± 0.0169 E-score. The figure for GTGTGATA is 0.411 ± 0.0318 E-score; for CATACAGA it is 0.196 ± 0.0391 E-score; for GGGTGTGA it is 0.158 ± 0.0496 E-score.

In the case of AGGAATAC, the binding signal came to 0.2106 ± 0.00182 E-score. With ATGTATTG, the binding signal was determined as 0.209 ± 0.0502 E-score. For the sequence CTTATATC, the binding signal is 0.292 ± 0.0136 E-score. With ATGCATCA, the binding signal came to 0.198 ± 0.0685 E-score. The figure for ATTATCAG is 0.168 ± 0.0386 E-score; for CTCAGATC it is 0.27 ± 0.00864 E-score; for CGATATCA it is 0.444 ± 0.0437 E-score. With CGAAGATA the figure was 0.325 ± 0.0496 E-score; with GGATACCA, 0.426 ± 0.0353 E-score. With ATATACGG the figure was 0.305 ± 0.00579 E-score; with ATATGACG, 0.227 ± 0.0466 E-score; with ACACCTGA, 0.281 ± 0.0355 E-score. As to ATGTATGA, the binding signal amounted to 0.261 ± 0.0176 E-score. As to ATCTTGCA, the binding signal is 0.216 ± 0.0388 E-score. Consider TGGATACA, for which the binding signal is 0.351 ± 0.0427 E-score.

Consider CTATCAAA, for which the binding signal was 0.258 ± 0.141 E-score. For the sequence ATCGTAGA, the binding signal amounted to 0.193 ± 0.0118 E-score. Consider AAATACGG, for which the binding signal worked out at 0.19 ± 0.0109 E-score. Turning to CGAGATCG, the binding signal stood at 0.207 ± 0.0304 E-score. The figure for ATATATCG is 0.372 ± 0.0566 E-score; for CATGATAC it is 0.4813 ± 0.00335 E-score. Regarding CCGGTATA, the binding signal was 0.343 ± 0.0129 E-score.

In the case of CATACCCA, the binding signal amounted to 0.208 ± 0.066 E-score. Regarding CCCGTATA, the binding signal amounted to 0.29 ± 0.023 E-score. With ATCCCCTC, the binding signal was 0.387 ± 0.0304 E-score. As to ATGGATAA, the binding signal came to 0.212 ± 0.00686 E-score. On to CCGGAGAC, for which the binding signal was found to be 0.184 ± 0.00939 E-score. On to CGGTTTCA, for which the binding signal turned out to be 0.152 ± 0.0123 E-score. For the sequence ACCAGGGT, the binding signal was 0.189 ± 0.0407 E-score. As to CTACTGTA, the binding signal worked out at 0.165 ± 0.0781 E-score. AATACCGT: the binding signal came out at 0.318 ± 0.04 E-score.

Consider CTATACGC, for which the binding signal was found to be 0.215 ± 0.0251 E-score.

In the case of ATGAATAC, the binding signal was 0.2845 ± 0.00167 E-score. Consider GTCCGATA, for which the binding signal worked out at 0.331 ± 0.0437 E-score. On to TATCGGCA, for which the binding signal was 0.244 ± 0.0173 E-score. As to CCGCCTGA, the binding signal was 0.228 ± 0.0274 E-score. As to ATGATATA, the binding signal came out at 0.414 ± 0.0235 E-score. For CTACCATA, the binding signal stood at 0.167 ± 0.0746 E-score. Take ATCCACGA: the binding signal came to 0.154 ± 0.0369 E-score. The figure for CTATACCC is 0.369 ± 0.00624 E-score; for GGCGATAC it is 0.4435 ± 0.00237 E-score.

Take AGATCTCC: the binding signal was 0.184 ± 0.0698 E-score. On to GGTGTCAC, for which the binding signal was determined as 0.476 ± 0.0116 E-score.

In the case of ATATTATG, the binding signal was 0.299 ± 0.0542 E-score. The figure for GTATGAAC is 0.208 ± 0.0436 E-score; for CCTGAGAC it is 0.168 ± 0.0173 E-score; for AGATAGGA it is 0.175 ± 0.0479 E-score.

ATATCGGC: the binding signal is 0.394 ± 0.011 E-score. Regarding ATCATGGC, the binding signal stood at 0.209 ± 0.00482 E-score. The figure for ATATCACC is 0.463 ± 0.0204 E-score. The figure for CCCAGATA is 0.302 ± 0.0141 E-score; for GATGGGTA it is 0.223 ± 0.0133 E-score.

Turning to CAGATCCC, the binding signal stood at 0.295 ± 0.0571 E-score. Regarding CATCCGCC, the binding signal turned out to be 0.237 ± 0.0769 E-score.

In the case of GACTGATA, the binding signal is 0.4 ± 0.0302 E-score.

ATAATATG: the binding signal is 0.27 ± 0.0724 E-score. As for GGATAGCA, the binding signal turned out to be 0.241 ± 0.00553 E-score. Turning to ATCATGAT, the binding signal was determined as 0.3975 ± 0.000976 E-score. For the sequence TAAAGATA, the binding signal was 0.167 ± 0.162 E-score.

Take GCGACCGA: the binding signal was found to be 0.151 ± 0.024 E-score. In the case of CACGTATA, the binding signal came to 0.304 ± 0.0586 E-score. TATTCTCA: the binding signal worked out at 0.19 ± 0.0783 E-score. In the case of ATACTAGG, the binding signal turned out to be 0.275 ± 0.02 E-score. Take GATAACCA: the binding signal came out at 0.213 ± 0.00941 E-score. With GATCACCC the figure was 0.407 ± 0.0371 E-score; with AGCTCGAT, 0.227 ± 0.00607 E-score. For ATAAATAC, the binding signal was 0.163 ± 0.0133 E-score. With ATGTATAG, the binding signal was 0.217 ± 0.0184 E-score.

Consider GGGGGATA, for which the binding signal is 0.4424 ± 0.00147 E-score. Turning to CAGTGATA, the binding signal came to 0.417 ± 0.0231 E-score. As for ACGATTAA, the binding signal stood at 0.152 ± 0.0367 E-score. For GATGATAC, the binding signal came to 0.484 ± 0.00743 E-score. With AGATAACG the figure was 0.191 ± 0.042 E-score; with TAGATGGA, 0.289 ± 0.00593 E-score; with CGGATAGC, 0.382 ± 0.00849 E-score. Turning to ACGGATTG, the binding signal turned out to be 0.179 ± 0.0302 E-score. CACATATC: the binding signal is 0.404 ± 0.0155 E-score.

Take CCGGGATA: the binding signal is 0.305 ± 0.0131 E-score.

As to GCTATCCC, the binding signal was found to be 0.281 ± 0.0159 E-score. On to CATATCAG, for which the binding signal stood at 0.436 ± 0.0183 E-score. With ATCTTCTA the figure was 0.227 ± 0.0812 E-score; with CTTACACC, 0.203 ± 0.0268 E-score.
